Most compounds without a hit are left out; they make up all but 27% or so of the library.
CYP2C19 act: human CYP2C19 activators, primary screen, biochemical, luminescence | Cytochrome P450 2C19 (Homo sapiens), P33261 | recombinant CYP2C19, luciferin-H EGE luminescence; stronger effect = higher value; 0 = fully inhibited enzyme, 1 = untreated enzyme | activation factor at 5 µM | 96,000 tested, under 10 active | AID 1025, 2008;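 active = activation factor of at least 2 at 5 µM in the primary screen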
CYP2C19 inhib: blockers of cytochrome P450 2C19 activity – biochemical, luminescence, ADME assay, primary screen; P33261; inhibition, % at 5 µM; hit rate 21% among 96,000; CYP2C19 Supersomes, luciferin-H EGE luminescence, 30 min; AID 778, 2007;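 active = CYP2C19 inhibition above a set limit at 5 µM in the primary screen, cut at about 50% in these data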
EphB4 antag: EphB4-ephrin-B2 interaction antagonists, primary screen, biochemical, TNYL-RAW peptide probe, fluorescence polarization. Ephrin type-B receptor 4 (Homo sapiens), P54760. EphB4 LBD / TNYL-RAW-Alexa532 peptide. inhibition, % at 7 µM. hit rate 0.15% among 97,000. AID 720, 2007;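 active = inhibition above the screen-wide mean inhibition plus 3 SD, cut at about 15% in these data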
CYP2C9 inh: blockers of cytochrome P450 2C9 activity – biochemical, luminescence, ADME assay, primary screen | AID 777, 2007 | hit rate 20% among 96,000 | inhibition, % at 5 µM | P11712 | CYP2C9 Supersomes, luciferin-H conversion;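 active = blocking of liver enzyme CYP2C9 beyond about 50% at 5 µM, limit read from the data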
CYP2C9 activ: human CYP2C9 activators, primary screen, biochemical, luminescence; hit rate 1.4% among 96,000; activation factor at 5 µM; AID 1024, 2008; recombinant CYP2C9, luciferin-H conversion; stronger effect = higher value; factor 1 = untreated enzyme, 0 = blocked;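 active = activation factor of 2 or more for CYP2C9 at a 5 µM dose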
A number is an active result.

Screening Cc1ccc2c(c1)C(c1ccc(N3CCOCC3)cc1)=NNC(c1cccs1)=N2 returned CYP2C19 act inactive, CYP2C19 inhib inactive, EphB4 antag inactive, CYP2C9 inh inactive and CYP2C9 activ inactive.
For O=C(O)C1C2CCC(O2)C1C(=O)Nc1cnn(Cc2ccccc2)c1 (stereo unspecified) the results were CYP2C19 act inactive, CYP2C19 inhib 83, EphB4 antag inactive, CYP2C9 inh inactive and CYP2C9 activ inactive.
For CCCCCC(=O)Nc1nc(C)c(-c2csc(Nc3cc(Cl)ccc3OC)n2)s1 the results were CYP2C19 act inactive, CYP2C19 inhib inactive, EphB4 antag inactive, CYP2C9 inh inactive and CYP2C9 activ inactive.
Screening COc1ccc2cc(C#N)c(N3CCN(Cc4nnnn4CCC(C)C)CC3)nc2c1 returned CYP2C19 act inactive, CYP2C19 inhib 58.8, EphB4 antag inactive, CYP2C9 inh 56.8 and CYP2C9 activ inactive.
COCc1c(C(=O)N2CCN(c3ccc(C(F)(F)F)cn3)CC2)oc2ccccc12 was read as CYP2C19 act inactive, CYP2C19 inhib 80, EphB4 antag inactive, CYP2C9 inh inactive and CYP2C9 activ inactive.
For CNC(=O)C1CCCN1S(=O)(=O)c1ccc(OC)cc1 (stereo unspecified) the results were CYP2C19 act inactive, CYP2C19 inhib inactive, EphB4 antag inactive, CYP2C9 inh inactive and CYP2C9 activ inactive.
Screening CN(CC(=O)NCCc1ccccc1)S(=O)(=O)c1cccs1 returned CYP2C19 act inactive, CYP2C19 inhib 58.0, EphB4 antag inactive, CYP2C9 inh inactive and CYP2C9 activ inactive.
Screening CC(C)c1nnc(NC(=O)CCC(=O)N2CCN(C3CCCCC3)CC2)s1 returned CYP2C19 act inactive, CYP2C19 inhib inactive, EphB4 antag inactive, CYP2C9 inh inactive and CYP2C9 activ inactive.
For CS(=O)(=O)N(CC(=O)N1CCCC1)c1cccc(Cl)c1 the results were CYP2C19 act inactive, CYP2C19 inhib 57, CYP2C9 inh inactive and CYP2C9 activ inactive.
Screening CCCCNC(=O)C1C2C=CC3(CN(Cc4ccccc4Cl)C(=O)C13)O2 (stereo unspecified) returned CYP2C19 act inactive, CYP2C19 inhib inactive, EphB4 antag 16.1, CYP2C9 inh inactive and CYP2C9 activ inactive.
N=c1n(CCO)c2ccccc2n1Cc1ccc(Cl)cc1 was read as CYP2C19 act inactive, CYP2C19 inhib inactive, EphB4 antag inactive, CYP2C9 inh inactive and CYP2C9 activ inactive.
Cc1ccc(-c2nn(-c3ccccc3)cc2/C=N/NC(=O)c2ccc(Br)o2)cc1 was read as CYP2C19 act inactive, CYP2C19 inhib inactive, EphB4 antag inactive, CYP2C9 inh 52 and CYP2C9 activ inactive.
`Cc1cccc(OCCSc2cc(C)nc(N)n2)c1` gave CYP2C19 act inactive, CYP2C19 inhib 55.1, CYP2C9 inh inactive and CYP2C9 activ inactive.
`CCOC(=O)C1=C(C)NC(=O)NC1c1ccc2c(c1)OCCO2` (stereo unspecified) gave CYP2C19 act inactive, CYP2C19 inhib inactive, EphB4 antag inactive, CYP2C9 inh inactive and CYP2C9 activ inactive.
CC(=O)Nc1ccc(N2CCN(C(=O)c3cccs3)CC2)cc1 was read as CYP2C19 act inactive, CYP2C19 inhib inactive, CYP2C9 inh inactive and CYP2C9 activ inactive.
`C/C(CCc1ccc2c(c1)OCO2)=N\N=C1\NC(=O)CC(C(=O)Nc2ccccc2)S1` (stereo unspecified) gave CYP2C19 act inactive, CYP2C19 inhib inactive, EphB4 antag inactive, CYP2C9 inh 68 and CYP2C9 activ inactive.
OCCOCCn1c2ccccc2c2ccccc21 was read as CYP2C19 act inactive, CYP2C19 inhib 54.7, EphB4 antag inactive, CYP2C9 inh inactive and CYP2C9 activ inactive.
For COc1ccccc1N1CCN(CC(=O)c2c(C)[nH]c3ccccc23)CC1 the results were CYP2C19 act inactive, CYP2C19 inhib 87, EphB4 antag inactive, CYP2C9 inh inactive and CYP2C9 activ inactive.
For CCn1c(SCc2ccc(C(=O)OC)o2)nnc1-c1c[nH]c2ccccc12 the results were CYP2C19 act inactive, CYP2C19 inhib 98, EphB4 antag inactive, CYP2C9 inh 83 and CYP2C9 activ inactive.
Cc1ccc2[nH]c(=O)c(CN(Cc3ccc4c(c3)OCO4)Cc3nnnn3C3CCCC3)cc2c1 was read as CYP2C19 act inactive, CYP2C19 inhib inactive, CYP2C9 inh 61.0 and CYP2C9 activ inactive.
For CC(C)(C)C(=O)Nc1nnc(CSCc2ccccc2F)s1 the results were CYP2C19 act inactive, CYP2C19 inhib 58.7, EphB4 antag inactive, CYP2C9 inh 56.0 and CYP2C9 activ inactive.
`CCc1ccc(C(=O)N2CCCC2)s1` gave CYP2C19 act inactive, CYP2C19 inhib inactive, EphB4 antag inactive, CYP2C9 inh inactive and CYP2C9 activ inactive.
CCC(C)OC(=O)c1[nH]c2c(c1C)C(=O)CC(c1ccc(N(C)C)cc1)C2 (stereo unspecified) was read as CYP2C19 act inactive, CYP2C19 inhib 67.9, CYP2C9 inh 53.4 and CYP2C9 activ inactive.
Cc1nnc(N/N=C/c2cc([N+](=O)[O-])c(N3CCC(C)CC3)cc2N2CCC(C)CC2)n1N was read as CYP2C19 act inactive, CYP2C19 inhib inactive, EphB4 antag inactive, CYP2C9 inh inactive and CYP2C9 activ inactive.
For CCn1ncc(/C=N\NC(=O)c2csc3ccccc23)c1C the results were CYP2C19 act inactive, CYP2C19 inhib inactive, EphB4 antag inactive, CYP2C9 inh inactive and CYP2C9 activ inactive.
For COC(=O)CCC(=O)Nc1ccc(C)cc1OC(=O)CCC(=O)OC the results were CYP2C19 act inactive, CYP2C19 inhib inactive, EphB4 antag inactive, CYP2C9 inh inactive and CYP2C9 activ inactive.
`CCn1c2ccccc2c2nnc(SCC(=O)NC(CC(C)C)C(=O)OC)nc21` (stereo unspecified) gave CYP2C19 act inactive, CYP2C19 inhib 96, EphB4 antag inactive, CYP2C9 inh inactive and CYP2C9 activ inactive.
CCOC(=O)C1Cc2c([nH]c3ccccc23)C(C)N1 (stereo unspecified) was read as CYP2C19 act inactive, CYP2C19 inhib 81.8, EphB4 antag inactive, CYP2C9 inh inactive and CYP2C9 activ inactive.
`COc1ccc(C2c3c(ccc4ccccc34)Oc3ncn4nc(CO/N=C/c5ccccc5)nc4c32)cc1` (stereo unspecified) gave CYP2C19 act inactive, CYP2C19 inhib inactive, EphB4 antag inactive, CYP2C9 inh 56 and CYP2C9 activ inactive.
`Cc1ccc(NC(=O)CSc2nnc(CSc3nc(C)cc(C)n3)n2Cc2ccco2)c(C)c1` gave CYP2C19 act inactive, CYP2C19 inhib inactive, EphB4 antag inactive, CYP2C9 inh inactive and CYP2C9 activ inactive.
Screening CCCNC(=O)N1CCN(c2nc(C(C)C)c3c(c2C#N)CC(C)(C)OC3)CC1 returned CYP2C19 act inactive, CYP2C19 inhib 87, EphB4 antag inactive, CYP2C9 inh 80 and CYP2C9 activ inactive.
For O=C(CCn1c(=O)sc2ccccc21)NCCC1=CCCCC1 the results were CYP2C19 act inactive, CYP2C19 inhib 88.2, CYP2C9 inh inactive and CYP2C9 activ inactive.
CCOC(=O)N1CCN(Cc2cc(=O)oc3cc4c(cc23)CCC4)CC1 was read as CYP2C19 act inactive, CYP2C19 inhib inactive, EphB4 antag inactive, CYP2C9 inh inactive and CYP2C9 activ inactive.
COc1ccc(-n2c(Cc3cccn3C)nnc2SCC(=O)Nc2ccc3c(c2)OCO3)cc1 was read as CYP2C19 act inactive, CYP2C19 inhib inactive, CYP2C9 inh inactive and CYP2C9 activ inactive.

Compound activity as filed in PubChem BioAssay.
